27 compounds from PubChem BioAssay (NCATS) can be followed below.

Assay [1] concerns the target N-terminal Xaa-Pro-Lys N-methyltransferase 1 (Homo sapiens) (UniProt Q9BV86). The assay can be described thus: qHTS Assay for Inhibitors of N-terminal methyltransferase 1 (NTMT1): LOPAC validation of the NTMT1 SAHH-coupled ThioGlo3 Assay (AID 1347143). Note: nearly all actives have a fitted effect of over 70% in size. Note: potency is the fitted concentration of half-maximal effect. Summed up: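 Fluorescence read-out (excitation 340nm, emission 450nm) of SAH-derived thiol, measured via SAHH coupling and ThioGlo3, taken immediately and after a 30 min room-temperature reaction, then normalized to the background read. Enzyme: NTMT1 at 125nM; cofactor SAM 100uM in the added reagent.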

Assay [2] deals with Lysine-specific demethylase 5B (Homo sapiens) (UniProt Q9UGL1). The experiment in a line: Optimization screen for KDM5B Histone Demethylases FDH coupled qHTS against the LOPAC library (AID 1347166). Summed up: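 KDM5BDeltaAP (200nM final) preincubated 10 min with compound, then 12.5uM H3K4Me3, 25uM a-ketoglutarate, ascorbate, Fe(II), NAD+ and FDH added; 50mM HEPES pH 7.5, 0.01% Tween-20. NADH fluorescence (340/450 nm) change over 30 min, room temperature.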
Sequence of Lysine-specific demethylase 5B (Homo sapiens) (Q9UGL1 whole entry, looked up): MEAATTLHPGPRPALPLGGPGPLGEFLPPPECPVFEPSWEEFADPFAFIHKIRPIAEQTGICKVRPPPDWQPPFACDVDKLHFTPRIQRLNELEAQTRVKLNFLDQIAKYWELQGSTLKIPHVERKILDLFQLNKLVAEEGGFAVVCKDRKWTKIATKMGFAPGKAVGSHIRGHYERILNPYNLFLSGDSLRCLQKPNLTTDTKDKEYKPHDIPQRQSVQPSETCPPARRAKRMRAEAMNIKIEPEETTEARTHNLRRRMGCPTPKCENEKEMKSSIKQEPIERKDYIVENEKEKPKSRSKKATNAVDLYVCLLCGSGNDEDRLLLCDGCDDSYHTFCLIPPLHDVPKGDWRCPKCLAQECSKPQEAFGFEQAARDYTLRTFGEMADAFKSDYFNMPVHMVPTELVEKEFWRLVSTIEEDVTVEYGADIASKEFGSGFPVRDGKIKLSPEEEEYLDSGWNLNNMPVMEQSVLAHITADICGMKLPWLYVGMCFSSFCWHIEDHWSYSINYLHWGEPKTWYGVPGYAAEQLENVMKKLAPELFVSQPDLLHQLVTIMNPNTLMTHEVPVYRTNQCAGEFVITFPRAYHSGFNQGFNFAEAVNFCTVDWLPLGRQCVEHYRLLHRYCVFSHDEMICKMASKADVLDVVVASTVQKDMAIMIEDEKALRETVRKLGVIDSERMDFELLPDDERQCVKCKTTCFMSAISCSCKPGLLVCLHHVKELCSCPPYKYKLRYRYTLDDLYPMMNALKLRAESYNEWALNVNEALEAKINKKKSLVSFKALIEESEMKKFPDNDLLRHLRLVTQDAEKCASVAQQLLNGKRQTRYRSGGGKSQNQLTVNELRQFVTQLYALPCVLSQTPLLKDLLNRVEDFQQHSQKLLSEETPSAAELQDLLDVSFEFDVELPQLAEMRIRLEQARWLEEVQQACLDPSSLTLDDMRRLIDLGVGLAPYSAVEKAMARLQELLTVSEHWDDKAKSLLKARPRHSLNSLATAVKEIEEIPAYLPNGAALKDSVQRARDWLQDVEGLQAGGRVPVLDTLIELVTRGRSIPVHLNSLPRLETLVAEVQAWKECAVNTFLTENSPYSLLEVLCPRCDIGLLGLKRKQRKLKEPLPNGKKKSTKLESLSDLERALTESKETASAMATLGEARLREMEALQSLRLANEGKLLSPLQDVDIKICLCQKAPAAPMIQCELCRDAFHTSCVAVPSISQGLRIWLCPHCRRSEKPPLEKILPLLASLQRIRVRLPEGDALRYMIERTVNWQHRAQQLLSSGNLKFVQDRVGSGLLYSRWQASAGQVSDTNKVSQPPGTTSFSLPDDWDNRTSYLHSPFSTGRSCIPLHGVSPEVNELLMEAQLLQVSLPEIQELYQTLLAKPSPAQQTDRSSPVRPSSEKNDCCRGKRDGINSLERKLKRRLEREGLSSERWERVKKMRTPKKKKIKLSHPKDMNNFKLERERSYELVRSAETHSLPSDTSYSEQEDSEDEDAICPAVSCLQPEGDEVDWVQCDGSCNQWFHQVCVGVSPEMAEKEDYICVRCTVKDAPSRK

The test system of assay [3] is Zika virus NS2B-NS3 protease. The experiment in a line: Primary screen GU AMC qHTS for Zika virus inhibitors (AID 1347154). Note: nearly all actives have a fitted effect of over 70% in size. The method, boiled down: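 Unlinked Zika NS2B hydrophilic domain/NS3 protease domain noncovalent complex (25 nM final) in 10 mM Tris-HCl pH 8.0, 0.01% Tween 20, with AMC peptide substrate. Fluorescence (ex 340, em 450 nm) change over 15 min, room temperature; percent inhibition fitted to 4-parameter Hill equation.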

The test system of assay [4] is Zika virus NS2B-NS3 protease (unlinked). The experiment in a line: Optimization of GU AMC qHTS for Zika virus inhibitors: Unlinked NS2B-NS3 protease assay (AID 1347151). Note: series mostly up to about 52 µM; nearly all actives have a fitted effect of over 80% in size. Summed up:
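Fluorescence gain (340/450 nm) over 15 min at room temperature, ~20% conversion, gave percent inhibition fitted to a 4-parameter Hill equation; enzyme was unlinked NS2B-NS3 (25 nM final), pH 8.0 Tris buffer.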

Another assay addresses Furin (Homo sapiens) (UniProt P09958). The assay can be described thus: Furin counterscreen qHTS for Zika virus inhibitors (AID 1347149).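 Note: purified recombinant full-length human furin enzyme at 5 nM; fluorescence gain from furin cutting a BOC-RVRR-AMC peptide substrate over 15 min; top concentration of the series differs between compounds; nearly all actives have a fitted effect of over 70% in size.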 The method, boiled down: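 Fluorogenic cleavage of BOC-RVRR-AMC (2 microM final, Km ~15 µM) was monitored (ex 340, em 450 nm) at 37C after 15 min RT preincubation of 5 nM furin with compounds in HEPES pH 7.0 buffer with CaCl2 and Triton X-100. Percent inhibition was fitted to a 4-parameter Hill curve.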

Assay [5] in a line: ZIKV-mCherry secondary qHTS for Zika virus inhibitors (AID 1347158). Note: top concentration of the series differs between compounds. The method, boiled down:
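Vero cells, 5,000/well, plated overnight at 37 °C, then compound added and infected with recombinant ZIKV-mCherry at MOI 1 for 48-72 h. PFA-fixed, Hoechst nuclear stain, high-content imaging; cells with mCherry intensity above 450 RFU scored infected, reported as percent infection.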

Assay [6] has as its system Zika virus NS2B-NS3 protease (linked). The experiment in a line: 384 well plate NINDS AMC confirmatory qHTS for Zika virus inhibitors (AID 1347163). Note: potency is the fitted concentration of half-maximal effect; nearly all actives have a fitted effect of over 50% in size. Particulars: Recombinant NS2B-NS3 protease, Ac-VKTGKR-AMC fluorescence. The method, boiled down: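 Linked protease 5/30/60 nM final; cpds up to 1 mM final, ~15 min preinc. Substrate Ac-VKTGKR-AMC 30 microM final. RT, dark, 25 min; FI ex 355/em 460; normalized to no-enzyme/no-inhibitor ctrls.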

Assay [7] has as its system Zika virus NS2B-NS3 protease (linked construct). The experiment in a line: 384 well plate NINDS Rhodamine confirmatory qHTS for Zika virus inhibitors (AID 1347164). Note: potency is the fitted concentration of half-maximal effect; nearly all actives have a fitted effect of over 65% in size. Conditions: rhodamine-110 peptide substrate fluorescence. The method, boiled down: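 Fluorescence at 485/538 nm was measured 25 minutes after adding 10 microM Ac-LKRR-Rd substrate, in the dark at room temperature. The protease (5, 30 or 60 nM final) had been preincubated ~15 minutes with compound; aprotinin as control.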

Assay [8] has the same test system. The assay can be described thus: Primary screen NINDS Rhodamine qHTS for Zika virus inhibitors (AID 1347160). Note: nearly all actives have a fitted effect of over 55% in size. Summed up: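 In 10 mM Tris-HCl pH 8.0 containing 0.01% Tween 20, linked NS2B-NS3 protease (25 nM final) is exposed to test compounds for 15 min. Cleavage of 1.5 microM Rhodamine110 substrate is tracked by fluorescence over 15 min.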
In assay [9] the test system is Zika virus NS2B-NS3 protease (unlinked complex). The experiment in a line: Primary screen GU Rhodamine qHTS for Zika virus inhibitors: Unlinked NS2B-NS3 protease assay (AID 1347159). Note: nearly all actives have a fitted effect of over 60% in size. Summed up:
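Percent inhibition derives from the 15-min fluorescence change (ex 480, em 540 nm), normalized to no-enzyme and no-inhibitor wells. Reactions contained 25 nM NS2B-NS3 complex and 1.5 microM substrate in 10 mM Tris-HCl pH 8.0.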

Inconclusive results are not listed. Entries that show only a call come without a potency. Calls of active or inactive are those of the source. Calls come from the whole dose curve; as a rule, active = well fitted curve in the direction sought with a large enough effect; inconclusive = small, poorly fitted or top-dose-only effect, or another doubt; inactive = no such curve, though single readings can be large; an effect the other way counts as inactive or inconclusive.

Sequence of N-terminal Xaa-Pro-Lys N-methyltransferase 1 (Homo sapiens) (Q9BV86 whole entry, looked up): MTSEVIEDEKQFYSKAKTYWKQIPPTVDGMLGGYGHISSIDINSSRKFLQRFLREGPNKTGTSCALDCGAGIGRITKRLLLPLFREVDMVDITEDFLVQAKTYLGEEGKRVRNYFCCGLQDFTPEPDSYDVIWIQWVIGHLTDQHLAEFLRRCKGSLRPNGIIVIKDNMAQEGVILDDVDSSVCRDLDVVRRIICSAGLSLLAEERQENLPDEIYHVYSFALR
Sequence of Furin (Homo sapiens) (P09958 whole entry, looked up): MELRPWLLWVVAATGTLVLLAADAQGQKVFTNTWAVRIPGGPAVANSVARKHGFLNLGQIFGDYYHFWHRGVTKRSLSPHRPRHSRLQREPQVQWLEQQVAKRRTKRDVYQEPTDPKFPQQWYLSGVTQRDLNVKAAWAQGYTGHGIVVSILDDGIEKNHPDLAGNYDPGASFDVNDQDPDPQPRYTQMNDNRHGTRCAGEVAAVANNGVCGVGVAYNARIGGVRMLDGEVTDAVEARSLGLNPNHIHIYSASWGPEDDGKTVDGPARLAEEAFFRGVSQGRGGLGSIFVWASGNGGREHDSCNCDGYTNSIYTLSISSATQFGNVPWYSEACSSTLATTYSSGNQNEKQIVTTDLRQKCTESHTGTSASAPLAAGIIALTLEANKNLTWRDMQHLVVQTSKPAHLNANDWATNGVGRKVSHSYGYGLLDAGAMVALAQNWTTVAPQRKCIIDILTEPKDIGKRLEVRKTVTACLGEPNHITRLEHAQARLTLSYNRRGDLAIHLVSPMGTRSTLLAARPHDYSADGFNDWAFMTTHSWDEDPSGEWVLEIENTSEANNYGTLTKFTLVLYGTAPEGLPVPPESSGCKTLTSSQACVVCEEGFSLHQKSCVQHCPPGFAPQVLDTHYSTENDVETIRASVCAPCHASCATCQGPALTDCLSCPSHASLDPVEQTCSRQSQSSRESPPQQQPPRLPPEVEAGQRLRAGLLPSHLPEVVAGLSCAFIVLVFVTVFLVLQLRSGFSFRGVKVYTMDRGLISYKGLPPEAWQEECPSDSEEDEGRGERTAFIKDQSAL

Turning to `CC1=NN=C(c2ccc(N)cc2)c2cc3c(cc2C1)OCO3`, the Potency in [1] is 56.2 µM (active). For the same compound, in assay [2], the result was inactive.

For the compound `C#CCOC(=O)C1=CCCN(C)C1`, the Potency entry in assay [1] and in [3] was “inactive” each time. The compound was called inactive in assay [2].

Take `Cc1nc(-c2ccc(-c3ccc(C(=O)N4CCc5cc6c(cc54)C4(CCN(C)CC4)CO6)cc3)c(C)c2)no1`: the Potency result in [3] is “inactive”.

`COCC1(CO)C(=O)C2CCN1CC2` (centres undefined): the Potency result in [3] was “inactive”.

With `CNCCc1c[nH]c2ccc(O)cc12`, the Potency entry in assay [4] was “inactive”. Also, the outcome in [2] was inactive.

Consider `COc1cc(C(O)CN)ccc1O` (centres undefined), for which, in [1], the Potency entry was “inactive”. For the same compound, the compound was classed as inactive in assay [2].

On to `CC(=O)[C@H]1CCC2C3CC[C@H]4C[C@H](O)CC[C@]4(C)C3CC[C@@]21C` (some centres undefined), for which the Potency entry in assay [1] was “inactive”. For the same compound, the compound was called inactive in [2].

`c1ccc(CCCN2CCN(CCOC(c3ccccc3)c3ccccc3)CC2)cc1`: the Potency entry in [4] and in assay [3] was “inactive” throughout. Also, the compound was classed as inactive in assay [2].

With `CCOCCOC(C)=O`, the Potency entry in assay [3] was “inactive”.

For `CC(C)NC(C)Cc1ccc(I)cc1` (centres undefined), in [1], the Potency result was “inactive”. The compound was classed as inactive in [2].

On to `O=C(O)c1cc(Oc2ccc(C(F)(F)F)cc2Cl)ccc1[N+](=O)[O-]`, for which the Potency entry (with Furin (Homo sapiens); in assay [3]) was “inactive” throughout. In addition, the outcome in assay [5] was inactive. Also, the Potency in assay [6] is 562 µM (active); in assay [7], 316 µM (active).

Turning to `C#CC1(O)CCC2C3CCC4=CC(=O)CCC4(C)C3CCC21C` (centres undefined), the Potency entry in assay [3] was “inactive”.

With `CCCC[N+]1(C)[C@H]2CC(OC(=O)[C@H](CO)c3ccccc3)C[C@H]1[C@H]1O[C@H]12` (some centres undefined), the Potency entry in [3] was “inactive”.

As for `NC(N)=NOCCC(N)C(=O)O` (centres undefined), the Potency entry in assay [1] was “inactive”. Moreover, the compound was classed as inactive in assay [2].

`NC(CCP(=O)(O)O)C(=O)O` (centres undefined): the Potency entry in assay [1] and in assay [3] was “inactive” each time. Besides, the outcome in [2] was inactive.

For `CCN1CCN(C(=O)Cc2ccc(Nc3ncc(F)c(Nc4ccc(C(=O)Nc5ccccc5Cl)cc4)n3)cc2)CC1`, the Potency result in [3] and in assay [8] was “inactive” throughout.

`CCOC(=O)Nc1ccc(NCc2ccc(F)cc2)cc1N`: the Potency result in assay [3], in assay [9] and in assay [8] was “inactive” throughout.

Consider `CC(Cc1ccc(O)cc1)NCC(O)c1cc(O)cc(O)c1` (centres undefined), for which, in assay [3], the Potency entry is “inactive”. Also, the compound was called inactive in [2].

Regarding `CC(=O)O[C@@]12CO[C@H]1C[C@H](O)[C@@]1(C)C(=O)[C@H](O)C3=C(C)[C@@H](O)C[C@@](O)([C@@H](OC(=O)c4ccccc4)[C@@H]21)C3(C)C`, the Potency result in assay [3] was “inactive”.

On to `CC(=O)Nc1ccc(OC[C@](C)(O)C(=O)Nc2ccc([N+](=O)[O-])c(C(F)(F)F)c2)cc1`, for which the Potency result in assay [3], in [9] and in assay [8] was “inactive” each time.

`CN[C@@H]1C[C@@H](c2ccc(Cl)c(Cl)c2)c2ccccc21`: the outcome in assay [2] was inactive.

For the compound `CC1(N2CCC(n3c([C@@H]4CCCNC4)nc4ccccc43)CC2)CCCCCCC1`, the Potency entry in assay [3], in [9] and in assay [8] was “inactive” each time.

Take `CC(N[C@H]1C[C@H]1c1ccccc1)c1ccc2c(c1)OCCO2` (some centres undefined): the Potency entry in [3] and in assay [9] was “inactive” in each case.

For `CC[N+]1(CCOC(=O)C(O)(c2ccccc2)c2ccccc2)CCCCC1`, in [3], the Potency entry was “inactive”.

Turning to `CCC(=O)O[C@@H]1C=C2CCC3C(CCC4(C)C3CC[C@@H]4OC(=O)CC)C2CC1` (some centres undefined), in assay [3], the Potency result was “inactive”.

As to `CC(C)(C)NC[C@H](O)c1ccc(O)cc1Cl`, the Potency entry in [3] and in assay [8] was “inactive” throughout.

Take `CC(C)[C@]12O[C@H]1[C@@H]1O[C@]13[C@]1(O[C@H]1C[C@H]1C4=C(CC[C@@]13C)C(=O)OC4)[C@@H]2O`: the Potency entry in assay [3] and in assay [8] was “inactive” in each case.
